Measurements reported in ChEMBL document CHEMBL3988442, “University of Dundee, Small-Polar-MMV Screening Library” (2021).
About 1,000 (1.4%) of roughly 69,000 compounds showed an effect of 50% or more. The sample as a whole holds a higher share of strong results than the screen did.

Test system: Leishmania donovani
Experiment: Leishmania intramacrophage assay
Format: functional, organism-based
Set-up: scale not given: in the data most compounds retested in dose-response had high values

Compound: CCc1c(C)nc(C)nc1N1C[C@@H](CN(CC)CCO)[C@@H](CO)C1
- Percent Effect (30.3 µM, […]): -0.6836%

Compound: CCc1c(C)nc(C)nc1N1C[C@@H](CN(C)CCN(C)C)[C@@H](CO)C1
- Percent Effect (30.3 µM, […]): 30.66%

Compound: CCc1c(C)nc(C)nc1N1C[C@@H](CN(C)C)[C@@H](CO)C1
- Percent Effect (30.3 µM, […]): 54.47%

Compound: Cn1ccnc1CN1C[C@@H](CN2CCCC2)[C@@H](CO)C1
- Percent Effect (30.3 µM, […]): 30.27%

Compound: CCN1CC[C@]2(CN(Cc3nccs3)C[C@H]2c2ccccc2)C1=O.O=C(O)C(F)(F)F
- Percent Effect (30.3 µM, […]): 23.61%

Compound: COc1ccc(-c2n[nH]c(C)c2CC(=O)NCCN2CCOCC2)cc1
- Percent Effect (30.3 µM, […]): -10.63%

Compound: Cc1noc(C)c1CS(=O)(=O)C(C)C(=O)N(C)c1ccccc1 (stereo not given)
- Percent Effect (30.3 µM, […]): 39.61%

Compound: Cc1cc(CS(=O)(=O)C(C)C(=O)N(C)c2ccccc2)on1 (stereo not given)
- Percent Effect (30.3 µM, […]): 59.375%

Compound: Cc1noc(CS(=O)(=O)C(C)C(=O)N(C)c2ccccc2)n1 (stereo not given)
- Percent Effect (30.3 µM, […]): 12.83%

Compound: Cc1cc(C)n(CC2CN(Cc3cc(C)on3)CCO2)n1 (stereo not given)
- Percent Effect (30 µM): 28.82%

Compound: O=C(CN1CCOCS1(=O)=O)NCc1ccccc1
- Percent Effect (30.3 µM, […]): -15.82%

Compound: COC1COC2(CCN(Cc3ccc4c(c3)OCO4)CC2)C1.O=C(O)C(F)(F)F (stereo not given)
- Percent Effect (30.3 µM, […]): 2.758%

Compound: CC(C)OCCCN1CCCC(c2nc3ccccc3n2C(C)C)C1 (stereo not given)
- Percent Effect (30 µM, 30.03 µM): 51.41%

Compound: CC(C)n1c(C2CCCN(CC(N)=O)C2)nc2ccccc21 (stereo not given)
- Percent Effect (30.3 µM, […]): 0.009374%

Compound: CC(C)n1c(C2CCCN(CCS(C)(=O)=O)C2)nc2ccccc21 (stereo not given)
- Percent Effect (30 µM, 30.03 µM): 13.25%

Compound: CC(C)c1noc(OCc2cccc(C#N)c2)n1
- Percent Effect (30.3 µM, […]): 36.94%

Compound: CN1CCN(Cc2noc(-c3cc(-c4ccccc4F)n[nH]3)n2)CC1
- Percent Effect (30.3 µM, […]): -14.35%

Compound: c1cc2c(cc1-n1nc(C3CC3)nc1-c1csnn1)OCCO2
- Percent Effect (30.3 µM, […]): -0.4467%

Compound: CC(CNC(=O)c1c[nH]nn1)Oc1ccc(Cl)cc1 (stereo not given)
- Percent Effect (30.3 µM, […]): -48.71%

Compound: c1ccn2c(C3CCCN(c4ncnc5c4CCNC5)C3)nnc2c1 (stereo not given)
- Percent Effect (30.3 µM, […]): -1.091%

Compound: Clc1cccc(C2CCN(c3ncnc4c3CCNC4)C2)c1 (stereo not given)
- Percent Effect (30.3 µM, […]): 76.01%

Compound: c1ccc(C2CCN(c3ncnc4c3CCNC4)CC2)cc1
- Percent Effect (30.3 µM, […]): 29.27%

Compound: c1ccc2c(c1)CN(c1ncnc3c1CCNC3)CCO2
- Percent Effect (30.3 µM, […]): 24.34%

Compound: c1cc(C2CCN(c3ncnc4c3CCNCC4)CC2)ccn1
- Percent Effect (30.3 µM, […]): 3.191%

Compound: c1ccc(C2CCCN(c3ncnc4c3CCNC4)CC2)cc1 (stereo not given)
- Percent Effect (30.3 µM, […]): 74.19%

Compound: N#Cc1cc(C(F)(F)F)ccc1NCC1CCS(=O)(=O)CC1
- Percent Effect (30.3 µM, […]): 3.711%

Compound: O=C(c1cc[nH]n1)N1CCC(c2cc(Nc3ccccn3)n[nH]2)CC1
- Percent Effect (30.3 µM, […]): 6.823%

Compound: Cc1ccc(NC2CCN(C(=O)c3cccc4[nH]ncc34)CC2)nn1
- Percent Effect (30.3 µM, […]): 16.62%

Compound: Cc1cc(CCC(=O)N2CC[C@H](O)C2)ccc1Br
- Percent Effect (30.3 µM, […]): -18.41%

Compound: COc1ccccc1C(C)CC(=O)N1CC[C@H](O)C1 (stereo not given in full)
- Percent Effect (30.3 µM, […]): 5.433%

Compound: Cc1ccccc1C(C)CC(=O)N1CC[C@H](O)C1 (stereo not given in full)
- Percent Effect (30.3 µM, […]): 50.74%

Compound: COCCNc1ccccc1CNC(=O)NCc1cnc(C)s1
- Percent Effect (30.3 µM, […]): 19.41%

Compound: c1cnn(CC2CCCN2Cc2nc(-c3ccoc3)no2)c1 (stereo not given)
- Percent Effect (30 µM, 30.03 µM): -37.38%

Compound: Cn1nc(C(=O)NCc2ccccc2C(F)(F)F)c2c1CCS(=O)(=O)C2
- Percent Effect (30.3 µM, […]): 36.38%

Compound: CCN1CC2(CCCCN2C(=O)c2ccsc2)CC1=O (stereo not given)
- Percent Effect (30.3 µM, […]): 22.42%

Compound: C=C1C(C)(C)[C@H]2CC[C@]1(C(=O)N1CCC(Cn3cc(CO)nn3)CC1)C2
- Percent Effect (30.3 µM, […]): -11.33%

Compound: Cc1nc(CN2CCN(C(=O)CCc3ccco3)CC2)cs1
- Percent Effect (30 µM): 15.52%

Compound: Cc1nc(CN2CCC3(CCCN(Cc4ccoc4)C3)C2=O)cs1.O=C(O)C(F)(F)F.O=C(O)C(F)(F)F (stereo not given)
- Percent Effect (30.3 µM, […]): 15.73%

Compound: Cc1nc(CN2C(=O)CCC23CCN(Cc2ccco2)CC3)cs1
- Percent Effect (30.3 µM, […]): 23.38%

Compound: Cc1nc(CN2CCC23CCN(Cc2ccoc2)CC3)cs1
- Percent Effect (30.3 µM, […]): 63.43%

Compound: Cc1nc(CN2C(=O)CCC23CCN(Cc2ccoc2)CC3)cs1.O=C(O)C(F)(F)F.O=C(O)C(F)(F)F
- Percent Effect (30.3 µM, […]): 9.105%

Compound: Cc1nc(CN2CCC23CCN(Cc2ccco2)CC3)cs1
- Percent Effect (30.3 µM, […]): 53.61%

Compound: Cc1nc(CN2CCC3(C2)CN(Cc2ccco2)C3)cs1
- Percent Effect (30.3 µM, […]): 58.57%

Compound: Cc1nc(CN2CCC3(C2)CN(C(=O)c2ccc[nH]2)C3)cs1
- Percent Effect (30.3 µM, […]): 35.81%

Compound: Cc1nc(CN2CCC23CCN(C(=O)c2ccco2)CC3)cs1
- Percent Effect (30.3 µM, […]): 26.24%

Compound: CCCc1nc(CN(CC)C(=O)c2ccc3ncsc3c2)no1
- Percent Effect (30.3 µM, […]): -29.17%

Compound: COc1ccc(-c2nccn2CC(O)CN2CCCC2)c(F)c1 (stereo not given)
- Percent Effect (30.3 µM, […]): 5.05%

Compound: COc1ccc2cnn(CC(=O)NC3CCCCC3)c(=O)c2c1OC
- Percent Effect (30.3 µM, […]): 14.43%

Compound: CNS(=O)(=O)CCn1cc(-c2ccc(OC)c(OC)c2)nn1
- Percent Effect (30.3 µM, […]): 27.44%

Compound: CCn1cc2c(n1)C(COC)CN(C(=O)COc1ccccc1C)C2 (stereo not given)
- Percent Effect (30 µM, 30.03 µM): -0.4533%

Compound: CC(C)c1ncncc1C(=O)N1CCN(Cc2ccccn2)CC1
- Percent Effect (30 µM): 24.52%

Compound: NC(=O)c1cccc(OCC(=O)NS(=O)(=O)c2ccc3c(c2)CCC3)c1
- Percent Effect (30 µM): 8.199%

Compound: Cc1nn(C)c(N2CCOCC2)c1CNC1COc2ccccc2C1 (stereo not given)
- Percent Effect (30 µM): 6.69%

Compound: CC(=O)NCCCc1ncnn1-c1cccc(Cl)c1
- Percent Effect (30.3 µM, […]): -4.184%

Compound: O=C(NCCC(=O)N1CCCc2ccccc21)c1c(O)cc(F)cc1F
- Percent Effect (30 µM, 30.03 µM): 50.32%

Compound: O=C(NCC(=O)N1CCCc2ccccc21)c1c(O)cc(F)cc1F
- Percent Effect (30 µM): 16.08%

Compound: O=C(NCCC(=O)N1CCCc2ccccc21)c1c(F)cccc1F
- Percent Effect (30 µM): 15.29%

Compound: Cc1ccc(CN2C[C@@H]3[C@@H](C(=O)NCC(C)C)CCS(=O)(=O)[C@@H]3C2)cc1.O=C(O)C(F)(F)F
- Percent Effect (30.3 µM, […]): -6.029%

Compound: CCc1nnc(SCC(=O)Nc2cc(C(C)(C)C)nn2C)[nH]1
- Percent Effect (30.3 µM, […]): 21.82%

Compound: CCc1cc(NC2CCN(CC(N)=O)CC2)nc(N2CCCCC2)n1
- Percent Effect (30.3 µM, […]): 55.44%

Compound: CCc1cc(NC2CCS(=O)(=O)CC2)nc(N2CCCCC2)n1
- Percent Effect (30.3 µM, […]): -6.887%

Compound: CCc1cc(NCC(N)=O)nc(N2CCCCC2)n1
- Percent Effect (30.3 µM, […]): 21.93%

Compound: CCc1ccsc1C(=O)N1CCS(=O)(=O)CC1
- Percent Effect (30.3 µM, […]): 9.315%

Compound: COC(=O)c1sccc1CN1CCN(C(=O)c2ccc(C)o2)CC1
- Percent Effect (30.3 µM, […]): 23.22%

Compound: CCc1ccsc1C(=O)N1CCN(C(=O)c2ccc(C)o2)CC1
- Percent Effect (30.3 µM, […]): 56.23%
